# The supplement of paper PMC10338343
# ± gives the standard deviation.
# Experiments:
# [1] = tested on: MILI (PIWIL2) piRISC loaded with piRNA #1 (26 nt); test: pre-steady-state target cleavage rate (min^-1); guide: piRNA #1 5'p-UGAGGUAGUAGGUUGUAUAGUAUCCA; higher = faster piRNA-guided slicing of the target; conditions: auxiliary factor: 500 nM mouse GTSF1
# Summary of the method: (§1)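 With or without 500 nM GTSF1 partner protein, 1 nM active affinity-purified piRISC carrying one synthetic guide was mixed with 0.1 nM transcribed, DNA-blocked target RNA library in HEPES–potassium acetate buffer at 33 °C for 0–8 or 0–960 min. Uncleaved targets were sequenced and normalised to depth and to weakly complementary targets, three trials were pooled, and k3 was capped at 0.0001 min^-1. The pre-steady-state cleavage rate came from a burst-and-steady-state fit.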
# [2] = tested on: EfPiwi piRISC loaded with piRNA #1 (26 nt); test: pre-steady-state target cleavage rate (min^-1); auxiliary factor: 500 nM Ephydatia muelleri Gtsf1; guide: piRNA #1 5'p-UGAGGUAGUAGGUUGUAUAGUAUCCA; MIWI and MILI are mouse PIWI proteins and EfPiwi is from a freshwater sponge; tags in brackets are library labels; higher = faster piRNA-guided slicing of the target
# Summary of the method: as §1
sequence,measurement,setting,value
GGAGUGGAUACUAUACAUCCUACUUCCUCA,pre-steady-state target cleavage rate,[1],0.0127 ± 0.0032
same,pre-steady-state target cleavage rate,[2],0.00326 ± 0.0017
GGAGACGAUACUAUACAACCUACUAGCCUCA,pre-steady-state target cleavage rate,[1],0.159 ± 0.021
same,pre-steady-state target cleavage rate,[2],0.00485 ± 0.002
GGAGACGAUACUAUACAUCCUUCUACCUCA,pre-steady-state target cleavage rate,[1],0.0277 ± 0.0037
same,pre-steady-state target cleavage rate,[2],0.00356 ± 0.0021
GGAGUCGAUACUAUACAUCCUACUACCUCA,pre-steady-state target cleavage rate,[1],0.313 ± 0.017
same,pre-steady-state target cleavage rate,[2],0.0165 ± 0.007
GGAGAGGAUACUAUACAACCUACUACCUGCA,pre-steady-state target cleavage rate,[1],0.137 ± 0.012
same,pre-steady-state target cleavage rate,[2],0.00613 ± 0.0026
GGAGUGGAUACUAUACAACUUACUACCUCA,pre-steady-state target cleavage rate,[1],0.0246 ± 0.0024
same,pre-steady-state target cleavage rate,[2],0.01 ± 0.0049
GGAGACGAUUCUAUAGAACCUACUACCUCA,pre-steady-state target cleavage rate,[1],0.172 ± 0.012
same,pre-steady-state target cleavage rate,[2],0.00226 ± 0.0018
GGAGACGAUUCUAUACAACCUACUAGCUCA,pre-steady-state target cleavage rate,[1],0.12 ± 0.013
same,pre-steady-state target cleavage rate,[2],0.00278 ± 0.0019
GGAGACGAUACUAGACAACCUACUACCUCA,pre-steady-state target cleavage rate,[1],0.171 ± 0.013
same,pre-steady-state target cleavage rate,[2],0.00452 ± 0.0029
GGAGAGGAUACUAUACAACCUACUAACCUCA,pre-steady-state target cleavage rate,[1],0.159 ± 0.016
same,pre-steady-state target cleavage rate,[2],0.00574 ± 0.0027
GGAGACGAUACUAUACAACCAACUUCCUCA,pre-steady-state target cleavage rate,[1],0.00374 ± 0.0027
same,pre-steady-state target cleavage rate,[2],0.00381 ± 0.0022
GGAGAGGAUACUAUACAACCAACUACCACA,pre-steady-state target cleavage rate,[1],0.0058 ± 0.0018
same,pre-steady-state target cleavage rate,[2],0.00388 ± 0.0019
GGAGUGGAUACUAUACAACCUACUAUCUCA,pre-steady-state target cleavage rate,[1],0.137 ± 0.011
same,pre-steady-state target cleavage rate,[2],0.0684 ± 0.026
GGAGAGGAUACUAUACAACCUACUACACUCA,pre-steady-state target cleavage rate,[1],0.136 ± 0.019
same,pre-steady-state target cleavage rate,[2],0.00522 ± 0.0018
GGAGAGGAUACUAUAUAACCUACUACCUCA,pre-steady-state target cleavage rate,[1],0.167 ± 0.01
same,pre-steady-state target cleavage rate,[2],0.109 ± 0.041
GGAGACGAUACUAUACUACGUACUACCUCA,pre-steady-state target cleavage rate,[1],0.0345 ± 0.004
same,pre-steady-state target cleavage rate,[2],0.00413 ± 0.0027
GGAGACCAUACAUUACAACCUACUACCUCA,pre-steady-state target cleavage rate,[1],0.0869 ± 0.014
same,pre-steady-state target cleavage rate,[2],0.0108 ± 0.0045
GGAGACGUACUAUACAACCUACUACCUCA,pre-steady-state target cleavage rate,[1],0.154 ± 0.015
same,pre-steady-state target cleavage rate,[2],0.0561 ± 0.022
GGAGACCAUACUAUAUAACCUACUACCUCA,pre-steady-state target cleavage rate,[1],0.155 ± 0.016
same,pre-steady-state target cleavage rate,[2],0.00757 ± 0.0042
GGAGAGGAUACUAUACAACCUACUACGACA,pre-steady-state target cleavage rate,[1],0.0606 ± 0.017
same,pre-steady-state target cleavage rate,[2],0.0044 ± 0.0023
GGAGUCGAUACUAUACAACCUACUACCACA,pre-steady-state target cleavage rate,[1],0.175 ± 0.014
same,pre-steady-state target cleavage rate,[2],0.0037 ± 0.0015
GGAGUGGAUACUAUACAACCUACUGACCUCA,pre-steady-state target cleavage rate,[1],0.0789 ± 0.011
same,pre-steady-state target cleavage rate,[2],0.00401 ± 0.0014
GGAGACCUAACUAUACAACCUACUACCUCC [g2:g21:cont:t1C],pre-steady-state target cleavage rate,[1],0.175 ± 0.03
same,pre-steady-state target cleavage rate,[2],0.00701 ± 0.0033
GGAGUGGAUACUAUACAAGGUACUACCUCA,pre-steady-state target cleavage rate,[1],0.0661 ± 0.0076
same,pre-steady-state target cleavage rate,[2],0.00342 ± 0.0019
GGAGACCUAACUAUACAACCUACUACCUCG [g2:g21:cont:t1G],pre-steady-state target cleavage rate,[1],0.189 ± 0.035
same,pre-steady-state target cleavage rate,[2],0.0178 ± 0.0076
GGAGACCAUACUAUACAACCUACUAGCACA,pre-steady-state target cleavage rate,[1],0.0527 ± 0.018
same,pre-steady-state target cleavage rate,[2],0.00447 ± 0.0023
GGAGACCAUACUAUACAACCUUCUACGUCA,pre-steady-state target cleavage rate,[1],0.00397 ± 0.0034
same,pre-steady-state target cleavage rate,[2],0.00387 ± 0.0029
GGAGACGAUAGUAUACAACCUAGUACCUCA,pre-steady-state target cleavage rate,[1],0.0719 ± 0.011
same,pre-steady-state target cleavage rate,[2],0.00201 ± 0.0013
GGAGACCUAACUAUACAACCUACUACUUCA,pre-steady-state target cleavage rate,[1],0.084 ± 0.02
same,pre-steady-state target cleavage rate,[2],0.00438 ± 0.0028
GGAGACCAUACUUUACAACCUACUACCUGA,pre-steady-state target cleavage rate,[1],0.0887 ± 0.018
same,pre-steady-state target cleavage rate,[2],0.00591 ± 0.0031
GGAGAGGAAACUAUUCAACCUACUACCUCA,pre-steady-state target cleavage rate,[1],0.172 ± 0.021
same,pre-steady-state target cleavage rate,[2],0.013 ± 0.0061
GGAGAGGAAACUAUACAACCUACUACCUCA,pre-steady-state target cleavage rate,[1],0.222 ± 0.026
same,pre-steady-state target cleavage rate,[2],0.00596 ± 0.0036
GGAGACCUUACUAUACAACCCACUACCUCA,pre-steady-state target cleavage rate,[1],0.0224 ± 0.0038
same,pre-steady-state target cleavage rate,[2],0.00926 ± 0.0048
GGAGAGGAUACUUAUACAACCUACUACCUCA,pre-steady-state target cleavage rate,[1],0.127 ± 0.012
same,pre-steady-state target cleavage rate,[2],0.112 ± 0.045
GGAGACCUUACUAUUACAACCUACUACCUCA,pre-steady-state target cleavage rate,[1],0.117 ± 0.01
same,pre-steady-state target cleavage rate,[2],0.00484 ± 0.0035
GGAGACCAUACUAUACAACCUAGCUACCUCA,pre-steady-state target cleavage rate,[1],0.0804 ± 0.012
same,pre-steady-state target cleavage rate,[2],0.00373 ± 0.0029
GGAGUGGAUACUAUACAUGGUACUACCUCA,pre-steady-state target cleavage rate,[1],0.00713 ± 0.0016
same,pre-steady-state target cleavage rate,[2],0.00303 ± 0.0028
GGAGAGGAUACUAUACAACCUACUACUCA,pre-steady-state target cleavage rate,[1],0.109 ± 0.017
same,pre-steady-state target cleavage rate,[2],0.00563 ± 0.0029
GGAGACGAUCUAUACAACCUACUACCUCA,pre-steady-state target cleavage rate,[1],0.174 ± 0.013
same,pre-steady-state target cleavage rate,[2],0.0198 ± 0.01
GGAGAGGAUACUAUUCAACCUACUACCACA,pre-steady-state target cleavage rate,[1],0.169 ± 0.017
same,pre-steady-state target cleavage rate,[2],0.00331 ± 0.0019
GGAGAGGAUACUAUACUACGUACUACCUCA,pre-steady-state target cleavage rate,[1],0.0192 ± 0.0028
same,pre-steady-state target cleavage rate,[2],0.00407 ± 0.0022
GGAGUGGAUACUAAACAACCUACUACCUCA,pre-steady-state target cleavage rate,[1],0.168 ± 0.0092
same,pre-steady-state target cleavage rate,[2],0.00791 ± 0.0037
GGAGUGCAAACUAUACAACCUACUACCUCA,pre-steady-state target cleavage rate,[1],0.126 ± 0.012
same,pre-steady-state target cleavage rate,[2],0.00676 ± 0.0044
GGAGACCAUACUAUACAACCUACUAUCUCA,pre-steady-state target cleavage rate,[1],0.136 ± 0.013
same,pre-steady-state target cleavage rate,[2],0.00899 ± 0.0033
GGAGAGGAUACUAUACAACCUACUACCUCU [g2:g25:cont:t1U],pre-steady-state target cleavage rate,[1],0.238 ± 0.025
same,pre-steady-state target cleavage rate,[2],1.56 ± 0.47
GGAGACGAAACUAUACAACCUACUAGCUCA,pre-steady-state target cleavage rate,[1],0.083 ± 0.025
same,pre-steady-state target cleavage rate,[2],0.00368 ± 0.0023
GGAGACCUAUGAAUACAACCUACUACCUUA,pre-steady-state target cleavage rate,[1],0.00551 ± 0.0022
same,pre-steady-state target cleavage rate,[2],0.00423 ± 0.0038
GGAGAGGAUACUAUACAACCUACAUACCUCA,pre-steady-state target cleavage rate,[1],0.123 ± 0.012
same,pre-steady-state target cleavage rate,[2],0.00353 ± 0.0021
GGAGACCAUACUUAACAACCUACUACCUCA,pre-steady-state target cleavage rate,[1],0.134 ± 0.018
same,pre-steady-state target cleavage rate,[2],0.00395 ± 0.0032
GGAGACCAUACUAUACUACCUAGUACCUCA,pre-steady-state target cleavage rate,[1],0.0453 ± 0.0095
same,pre-steady-state target cleavage rate,[2],0.00377 ± 0.0033
GGAGACCUUACUACACAACCUACUACCUCA,pre-steady-state target cleavage rate,[1],0.126 ± 0.017
same,pre-steady-state target cleavage rate,[2],0.00432 ± 0.0039
GGAGACCUAUGUAAUACAACCUACUACCUCA,pre-steady-state target cleavage rate,[1],0.0179 ± 0.0049
same,pre-steady-state target cleavage rate,[2],0.00412 ± 0.0028
GGAGAGGAUACUAUACAACCUACUACCAGA,pre-steady-state target cleavage rate,[1],0.0384 ± 0.0076
same,pre-steady-state target cleavage rate,[2],0.00451 ± 0.0018
GGAGACGAUACUUUACAACGUACUACCUCA,pre-steady-state target cleavage rate,[1],0.0294 ± 0.0045
same,pre-steady-state target cleavage rate,[2],0.00234 ± 0.0017
GGAGAGGAAACUAUACAUCCUACUACCUCA,pre-steady-state target cleavage rate,[1],0.302 ± 0.029
same,pre-steady-state target cleavage rate,[2],0.00711 ± 0.0026
GGAGUGGAUACUAUACAACCUACAACCUCA,pre-steady-state target cleavage rate,[1],0.0801 ± 0.011
same,pre-steady-state target cleavage rate,[2],0.00468 ± 0.0018
GGAGUGGAUACUAUACAACCUACUGCCUCA,pre-steady-state target cleavage rate,[1],0.102 ± 0.0082
same,pre-steady-state target cleavage rate,[2],0.00835 ± 0.0028
GGAGACGAUACUAUACAAGCUACUACCUGA,pre-steady-state target cleavage rate,[1],0.202 ± 0.022
same,pre-steady-state target cleavage rate,[2],0.00333 ± 0.0015
GGAGACCUAACUAUACAUCCUACUACCUCA,pre-steady-state target cleavage rate,[1],0.239 ± 0.028
same,pre-steady-state target cleavage rate,[2],0.00745 ± 0.0028
GGAGACCUUACUAUACAACCUACUUCCUCA,pre-steady-state target cleavage rate,[1],0.0805 ± 0.016
same,pre-steady-state target cleavage rate,[2],0.0038 ± 0.0028
